Screens from PubChem.
LASV entry inh = Lassa virus entry inhibition. Lassa virus pseudotype entry inhibition, cell reporter. Potency, µM (series often up to 37.9 µM), most hits filed as inhibitors. 300,000 compounds, 1.2% hits; calls by dose curve; tested in HEK293 cells; note: nearly all actives have a fitted effect of over 50% in size
Cycloheximide cs = counter-screen hit for Shiga toxin inhibitors, cycloheximide | cell reporter, cycloheximide protein synthesis inhibition counterscreen | max response, % | 300,000 compounds, 12% hits | AID 2314; in the data active = max response mostly above about 13%, no sharp cut-off; inactive = mostly below about 14%; note: read at 38.3 µM for the half of the compounds with a filed dose
Vaccinia mCherry = vaccinia inhibition (mCherry reporter); Potency, µM (highest dose often 36.5 µM), most hits filed as inhibitors; Vaccinia virus mCherry reporter infection, fluorescence; AID 720579; 310,000 compounds, 0.63% hits; calls by dose curve; tested in A549 cells; note: nearly all actives have a fitted effect of over 35% in size
Marburg entry inh = inhibitors of Marburg virus binding or cell entry; 300,000 compounds, 1.8% hits; Marburg virus pseudotyped entry inhibition, cell reporter; Potency, µM (doses to about 37.8 µM), hits mostly inhibitors; calls by dose curve; tested in HEK293 cells
Shiga inhibitor = blocks Shiga toxin action in Vero cells. Vero cells, Shiga toxin protein synthesis inhibition reporter. inhibition, % at 38.7 µM. 290,000 compounds, 9.2% hits. AID 2315; in the data active = inhibition mostly above about 28%, no sharp cut-off; inactive = mostly below about 43%
Vaccinia Venus = vaccinia inhibition (Venus reporter) | Vaccinia virus Venus reporter expression, fluorescence | 330,000 compounds, 0.46% hits | AID 720580 | Potency, µM (titrated, usually from 36.5 µM), usual class: inhibitors; calls by dose curve; tested in A549 cells; note: nearly all actives have a fitted effect of over 30% in size
Hits are given with their value; i = inactive; ? = inconclusive; nt = no result shown; [ ] = remark or other dose. The full list was thinned out, with hits kept by preference.

SMILES	LASV entry inh	Cycloheximide cs	Vaccinia mCherry	Marburg entry inh	Shiga inhibitor	Vaccinia Venus
Cc1ccc(CCN=c2c([N+](=O)[O-])nn(-c3ccccc3)n2O)cc1	i	i	i	i	i	i
Cc1ccc(CSCc2ccc(C(=O)O)o2)cc1	nt	i	nt	nt	i	nt
CCOC(=O)CCN1C(=O)[C@@H]2[C@H]3[C@H](O)[C@H](O)CC(=NNC(=O)OCc4ccccc4)[C@@H]3CC[C@H]2C1=O	i	nt	nt	i	nt	nt
Cc1ccccc1CC(=O)Nc1ccc2c(c1)CCC2	?	i	i	?	i	i
CCOc1ccc2nc(NC(=O)CS(=O)(=O)c3ccc(C)cc3)sc2c1	?	i	nt	i	i	nt
Cn1c(OCc2cccnc2)nc2c1c(=O)n(Cc1ccc(Cl)cc1)c(=O)n2C	16µM	nt	nt	?	nt	nt
CC1CCN(C(=O)Cn2nnc(-c3cccs3)n2)CC1	nt	39	nt	nt	68	nt
COc1ccc(/C=N/Nc2ccccn2)cc1OC	i	54	i	?	94	i
O=C(O)c1ccccc1OCc1nc2ccccc2s1	?	65	i	i	110	i
CCc1ccc(O)c(-c2cc(C(=O)Nc3cccnc3)[nH]n2)c1	nt	28.0	?	nt	93.3	i
CN(CC(=O)Nc1ccc2c(c1)OCCO2)S(=O)(=O)c1ccc(F)cc1	?	26.6	i	?	117.3	i
CNc1ncc(C(=O)c2ccccc2)s1	i	41	nt	?	70	nt
COc1ccccc1-c1cc(NC(C)=O)c2ncc(-c3cccc(C(F)(F)F)c3)n2c1	nt	nt	i	nt	nt	i
CC(C)C(=O)Nc1nc(-c2ccc3c(c2)CCN3C(=O)C2CC2)cs1	nt	i	i	i	59.0	i
C/C(=N\OCC(=O)NCC(F)(F)F)c1cc2ccccc2o1	?	53	i	?	71	i
COCCn1c(C)cc(C(=O)COC(=O)c2ccc([N+](=O)[O-])o2)c1C	i	45.9	i	i	122.7	i
COc1ccc(-c2csc(NC(=O)C3=NN(c4ccccc4)C(=O)CC3)n2)cc1	?	23	i	?	i	i
COc1ccc(C(=O)NC(=S)N2CCCCC2)cc1	?	19.4	i	?	40.4	i
C#CCNc1ccc2c(c1)OC[C@H](C)NS2(=O)=O	i	nt	nt	nt	nt	nt
CCc1ccc(NC(=O)Cn2c(=O)n(CCCCC(=O)NCc3ccccc3Cl)c(=O)c3ccccc32)cc1	?	nt	i	i	nt	i
COc1cc(-c2coc3cc(O[C@H]4OC(CO)C(O)C(O)C4O)c(OC)c(O)c3c2=O)cc(O)c1OC (some centres not stated)	nt	nt	i	nt	nt	?
COc1ccccc1Nc1nc(-c2cccs2)cs1	?	37	i	?	77	i
Nc1ccc(Cl)c(-c2nc3ncccc3o2)c1	?	43	i	i	59	i
CCS(=O)(=O)Nc1ccc(C2=NN(C(=S)Nc3ccccc3)C(c3ccco3)C2)cc1 (configuration not stated)	?	18	i	?	i	i
CCOc1ccc(NC(=O)c2ccccc2OCC(=O)c2ccccc2)cc1	i	48	nt	?	i	nt
SMILES	LASV entry inh	Cycloheximide cs	Vaccinia mCherry	Marburg entry inh	Shiga inhibitor	Vaccinia Venus
O=C(c1ccc2c(Cl)c3c(nc2c1)CCCC3)N1CCC(N2CCCCC2)CC1	?	i	i	4.61µM	i	?
O=C(OCC(=O)N1CCN(c2ccccc2)CC1)c1ccc(Cl)cc1[N+](=O)[O-]	i	nt	i	i	nt	i
Cc1ccc(NC(=O)c2cc3c(s2)CCC3)cc1S(=O)(=O)N1CCOCC1	i	i	nt	i	i	nt
C/C(=N\NC(=S)NC1CCCCC1)c1ccc(O)cc1	nt	i	?	i	i	i
COc1ccc(C(=O)N[C@H]2CCCCNC2=O)cc1OC1CCN(C(C)C)CC1	nt	i	nt	nt	i	nt
c1cc2[nH]snc2c2nc(C3CC3)nc12	i	28	nt	i	i	nt
CCCNC(=O)C(=O)N/N=C/c1cccs1	i	21	i	i	i	i
O=[N+]([O-])c1ccc(CNc2ccc(Cl)cc2)s1	3.5µM	13	i	?	i	i
CS(=O)(=O)c1cnc(-c2ccccc2)nc1Oc1ccc(Cl)cc1	i	i	i[1.46 µM]	i	i	i
N/C(=N\OC(=O)CCCc1ccccc1)c1ccccc1Cl	i	32.7	i	?	i	i
COC[C@@H](OC(C)=O)[C@H]1OCc2ccccc2[C@H]1C=Cc1ccccc1	nt	nt	nt	i	nt	nt
c1ccc(-c2ccccc2-c2nc(-c3cccnc3)no2)cc1	i	i	i	?	i	i
Cn1nnc(NC(=S)NC(=O)c2ccc3ccccc3c2)n1	nt	nt	i	nt	nt	i
COc1ccc2c(c1)C13CCCC[C@@H]1C(C2)N(C)CC3 (some centres not stated)	nt	i	i	nt	i	i
CCCc1c(C)nn(-c2ncccc2[N+](=O)[O-])c1C	i	i	i	i	i	i
CCN(CC)c1ccc(CNc2ccc3c(c2)ncn3C(C)(C)C)cc1	i	i	?	?	i	i
COCCN1C(=O)NC(c2cccc(C(F)(F)F)c2)C(C(C)=O)=C1C (configuration not stated)	nt	nt	nt	i	nt	nt
CCn1c(C)nc2cc(C(=O)N/N=C/c3ccc(OC)cc3)ccc21	i	i	i	?	i	i
CC(=O)c1ccc(OCc2cc(C(=O)NCCn3nc(C)cc3C)no2)cc1	i	81	i	i	63	i
C/C(=N\NC(=O)c1ccncc1)c1ccc(NC(=O)c2ccc(Cl)cc2)cc1	nt	57.2	nt	nt	97.0	nt
COc1ccc(Cc2nc(-c3ccc(-n4cccc4)cc3)no2)cc1	i	i	nt	i	i	nt
O=C(Nc1ccc2c(c1)OCCO2)c1cc(-c2ccccn2)nc2ccc(Br)cc12	i	i	i	i	i	i
CCOC(=O)N1CCC(NC(=O)CSCc2nc(-c3ccc(OCC)cc3)oc2C)CC1	nt	i	nt	nt	i	nt
